Only some compounds are listed: those with a hit (about 19% of all), similar ones and a draw of the others.
TDP1 cell CPT = qHTS for Inhibitors of human tyrosyl-DNA phosphodiesterase 1 (TDP1): qHTS in cells in presence of CPT | chicken DT40 Tdp1-/-;hTDP1 cells + 20 nM CPT, ATP luminescence, 48 h | Potency, µM (highest dose often 46.2 µM), actives largely listed as inhibitors | 12% of 420,000 active | AID 686979, 2013; note: nearly all actives have a fitted effect of over 55% in size
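Chicken DT40 Tdp1-/- cells stably complemented with human TDP1 were seeded at 400 cells/well in medium containing 20 nM camptothecin, exposed to pin-transferred compounds, and grown at 37 °C for at least 48 hr. Viability was read as ATP luminescence.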
DT40 TDP1 no CPT = qHTS for Inhibitors of human tyrosyl-DNA phosphodiesterase 1 (TDP1): qHTS in cells in absence of CPT; DT40 Tdp1-/- hTDP1 cells, no CPT, ATP luminescence, 48 h; Potency, µM (doses to about 46.2 µM), hits mostly inhibitors; 15% of 420,000 active; note: nearly all actives have a fitted effect of over 55% in size
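Stably hTDP1-transfected Tdp1-null chicken DT40 cells were treated with library compounds minus camptothecin and grown for at least 48 hr at 37 °C, after which cellular ATP was quantified by luminescence.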
ELG1 DNA repair = qHTS screen for small molecules that inhibit ELG1-dependent DNA repair in human embryonic kidney (HEK293T) cells expressing luciferase-tagged ELG1. HEK293T ELG1-luciferase reporter, luminescence, 16 h; DNA damage induced by 5-fluorouridine. Potency, µM (highest dose often 46.1 µM), usual class: inhibitors. 2.3% of 330,000 active; note: nearly all actives have a fitted effect of over 55% in size
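DMSO vehicle served as the neutral condition. Each well held 2,000 cells given 5-fluorouridine plus compound; after 16 hr at 37 °C/5% CO2, ONE-Glo was added and luciferase measured 30 min later.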
HT1080 IDH1KD tx = qHTS for induction of synthetic lethality in tumor cells producing 2HG: qHTS for the HT-1080-IDH1KD cell line; AID 686971, 2013; 2% of 360,000 active; HT-1080 IDH1 knockdown viability, ATP luminescence, 48 h; Potency, µM (doses to about 46.1 µM), most hits filed as cytotoxic
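Viability of IDH1-knockdown HT-1080 fibrosarcoma cells was assessed by CellTiter-Glo after 48 h at 37 °C with titrated compound; concentration-effect curves were classified by fit quality and response size.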
HT1080NT lethal = qHTS for induction of synthetic lethality in tumor cells producing 2HG: qHTS for the HT-1080-NT fibrosarcoma cell line; AID 686970, 2013; 1.6% of 360,000 active; HT-1080-NT fibrosarcoma viability, CellTiter-Glo ATP luminescence, 48 h; Potency, µM (highest dose often 46.1 µM), usual class: cytotoxic;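 note: NT is the 2HG producing partner of a matched IDH1 knockdown line; nearly all actives have a fitted effect of over 55% in size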
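HT-1080-NT fibrosarcoma cells (2HG-overproducing), 750 cells/well in RPMI with 5% FBS, dosed after 2 h and incubated 48 h at 37C. CellTiter-Glo luminescence normalized to DMSO and no-cell wells; concentration-response curves fitted and classed.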
IL1B secr inh = qHTS for Inhibitors of Inflammasome Signaling: IL-1-beta AlphaLISA Primary Screen; activity change, % at 57.5 µM; 4.7% of 360,000 active; THP-1 LPS/ATP IL-1B secretion, AlphaLISA, 16 h; hits give low values; AID 743279, 2014; in the data active = activity change below about -50%; inconclusive = mostly about -30% to -49%
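Secreted IL-1B measured by AlphaLISA bead assay after 16 h compound exposure of THP-1 cells; compounds (final up to 57.5 uM) added 1 h before LPS (250 ng/mL) and ATP (1.25 mM) stimulation; lower signal means less secretion.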
Numbers stand for hits; 0 = inactive; ? = inconclusive; - = not tested or not shown; [ ] = dose if it differs, or a comment. Unless noted, calls come from the whole dose curve; as a rule, active = well fitted curve in the direction sought with a large enough effect; inconclusive = small, poorly fitted or top-dose-only effect, or another doubt; inactive = no such curve, though single readings can be large; an effect the other way counts as inactive or inconclusive.

SMILES | TDP1 cell CPT | DT40 TDP1 no CPT | ELG1 DNA repair | HT1080 IDH1KD tx | HT1080NT lethal | IL1B secr inh
Cc1cc(C)c(S(=O)(=O)NCC2CCC(C(=O)NCCc3ccccc3)CC2)c(C)c1 (configuration not stated) | 15µM | 15µM | - | - | - | -
O=C(Nc1ccncc1)c1ccc(Br)cc1 | ? | 5.2µM | 0 | 0 | 0 | 0
CCc1nc2c(OCc3cccc(Cl)c3)cccn2c1N(C)C(=O)Nc1ccccc1OC | 18µM | 23µM | - | ? | ? | 0
CCN1CCN(C(=O)c2cc(NC(=O)COC)cc3nc(-c4ccncc4)n(C)c23)CC1 | 0 | 0 | - | - | - | -
CN(C)c1ccc(/C=C/c2cc(Cl)nc3ccccc23)cc1 | ? | 0 | - | - | - | -
COc1cc(OC)c(OC)cc1/C=C/c1ccnc2ccccc12 | 13µM | 16.4µM | - | ? | ? | 0
Cc1ccc2c(c1)c1c(n2CC(O)CNC(CO)(CO)CO)CCCC1 (configuration not stated) | ? | 0 | 0 | 0 | 0 | 0
Cc1cccc(NC(=O)C2CCN(C(=O)N3CCOc4ccccc43)CC2)c1C | ? | ? | 0 | 0 | 0 | ?
COC(=O)Cn1c(N2CCCC2)nc2c1c(=O)n(C)c(=O)n2C | 0 | 0 | 0 | 0 | 0 | 0
Cn1c(=O)oc2cc(S(=O)(=O)NC(CC(=O)O)c3cccc(Br)c3)ccc21 (configuration not stated) | 0 | 0 | - | - | - | -
Cc1ccc(C)c(S(=O)(=O)N2CCCOC2CNC(=O)C(=O)NCCC2=CCCCC2)c1 (configuration not stated) | ? | 23.1µM | ? | 0 | 0 | 0
Cc1nn(-c2ccccc2)c(C)c1NC(=O)COc1ccc2ccccc2c1 | 16µM | 18µM | ? | ? | 0 | 0
O=C(CN1CCC(n2nnc3cc(F)ccc32)CC1)NCc1ccco1 | 0 | 0 | 0 | 0 | 0 | 0
CS(=O)(=O)/C(C#N)=C/c1cccn1S(=O)(=O)c1ccccc1 | 0 | 0 | 0 | 0 | 0 | 0
CCOC(=O)c1cc(-c2ccccc2)n(CC(=O)Nc2ccc(OCC)cc2)c1C | ? | ? | ? | 0 | 0 | 0
O=C(C1CCN(c2nc(-c3ccccc3)nc3c2CCC3)CC1)N1CCC(O)CC1 | ? | ? | ? | 0 | 0 | 0
O=[N+]([O-])c1ccc(S(=O)(=O)Nc2ccc3c(c2)OCCO3)cc1 | ? | 16µM | 0 | 0 | 0 | 0
CC(C)(C)OC(=O)N(Cc1ccccc1)Cc1ccccc1OCc1cccc(NC(=O)C2CCC2)c1 | ? | 16µM | - | 0 | 0 | 0
O=C(c1ccccc1)c1ccc2cc(O)ccc2c1 | 0 | ? | ? | ? | ? | -54
CCCN(CCC)C(=S)NC(=O)c1ccc(Cl)cc1Cl | 18.4µM | ? | 0 | 2.51µM | 3.16µM | 0
CCCCCCCC/C=C\CCCCCCCC(=O)NCc1ccc(O)c(OC)c1 | 3.3µM | ? | - | - | - | -
CC1=C(C(=O)Nc2ccccc2)C(c2ccccc2C)n2nc(SCC(=O)c3ccc(C)cc3)nc2N1 (configuration not stated) | 5.8µM | 18µM | - | - | - | -
CCOC(=O)c1cc2c(=O)n3ccccc3nc2n(Cc2ccco2)c1=NC(=O)c1cccnc1 | ? | ? | ? | 0 | 0 | 0
COc1cc(NC(=O)CN2C(=O)c3ccccc3Sc3ccc(C(=O)N4CCCC4)cc32)cc(OC)c1 | 0 | ? | - | - | - | -
CC(CC(=O)NNC(=O)c1ccncc1)c1ccccc1 (configuration not stated) | 0 | 0 | 0 | 0 | 0 | 0
SMILES | TDP1 cell CPT | DT40 TDP1 no CPT | ELG1 DNA repair | HT1080 IDH1KD tx | HT1080NT lethal | IL1B secr inh
COc1ccc(OC)c(C(=O)CSc2nnc(C3CC3)n2C2CC2)c1 | ? | 0 | - | 0 | 0 | 0
Cc1cc(C)cc(NC(=O)Nc2ccc3nc(N4CCN(C)CC4)cc(C)c3c2)c1 | 23µM | 21µM | - | - | - | -
CC(=O)Oc1cccc(N2C(=O)c3cccc4c([N+](=O)[O-])ccc(c34)C2=O)c1 | 2.3µM | 2.9µM | 0 | 0 | 0 | -95
CN(CC(=O)Nc1ccccc1Cl)C(=O)CN1C(=O)C2CC=CCC2C1=O (configuration not stated) | 0 | 0 | 0 | 0 | 0 | 0
NC(=O)c1ccsc1NC(=O)COC(=O)c1ccc([N+](=O)[O-])o1 | ? | 0 | 0 | 0 | 0[9.24 µM] | 0
COc1ccc(-c2nc3ccc(Br)cn3c2Cc2ccccc2)cc1OC | ? | ? | - | ? | ? | 0
CCc1nc2c(OCC3COc4ccccc4O3)cccn2c1N(C)C(=O)c1ccccc1F (configuration not stated) | 20.6µM | 20.6µM | - | 0 | ? | 0
COc1ccc(-c2ccc(=O)n(Cc3cccc(Cl)c3)n2)cc1 | ? | ? | 0 | 0 | 0 | -51.1
Cc1ccc(S(=O)(=O)N2C[C@H]3N(C(=O)OC(C)C)N(C(=O)OC(C)C)C[C@H](OC(=O)Nc4c(C)noc4C)[C@@]3(O)C2)cc1 | ? | ? | - | 0 | 0 | -51
CCn1c(SCC(=O)N2c3ccccc3CCc3ccccc32)nc2c1c(=O)n(C)c(=O)n2C | ? | ? | - | 0 | ? | 0
COc1ccccc1NC(=O)N(C)C[C@@H]1OCc2cnnn2CCCC(=O)N([C@@H](C)CO)C[C@H]1C | 0 | 0 | - | 0 | 0 | 0
Cc1cc(NC(=O)CSc2ncc(C(=O)Nc3ccccc3)c(=O)n2C)no1 | 0 | 0 | - | - | - | -
CCOC(=O)C(CC)n1nnc2sc(-c3ccccc3)cc2c1=O (configuration not stated) | 25.9µM | 14.6µM | - | - | - | -
CCc1ccc(NS(=O)(=O)c2c(C)nc3sc(CC)nn3c2=O)cc1 | ? | 13µM | 0 | 0 | 0 | 0
COc1ccccc1NC(=O)c1sc2nc3c(c(C(F)(F)F)c2c1N)CN(C(C)=O)CC3 | ? | 0 | - | - | - | -
O=C(CSc1nc2nn(-c3ccccc3)c(=O)c-2c2n1CCCCC2)Nc1ccc(OC(F)F)cc1 | ? | ? | 13µM | 0 | 0 | ?
O=C(O)C1CCCCC1C(=O)NCCc1ccc(Cl)cc1 (configuration not stated) | 0 | 0 | 0 | 0 | 0 | -63.3
Cn1c(=N)n(CC(=O)c2ccc(Cl)c(Cl)c2)c2ccccc21 | 13µM | 16µM | ? | 0 | 0 | ?
O=Cc1cn(-c2ccccc2)nc1-c1cccc([N+](=O)[O-])c1 | ? | ? | - | 0 | 0 | ?
O=C(O)C(Cc1cccs1)c1cccs1 (configuration not stated) | 0 | 0 | - | 0 | 0 | 0
O=C(Nc1ccccn1)c1ccc([N+](=O)[O-])o1 | 16µM | 16µM | 0 | ? | ? | -92
COc1ccc(OC)c(NC(=O)c2ccc(CN3CCc4ccccc4C3)cc2)c1 | ? | ? | 0 | 0 | 0 | 0

Source: PubChem (National Center for Advancing Translational Sciences (NCATS))
